# Data taken from PubChem BioAssay (NCI).
# The panel holds about 79,000 compounds, 15% with a hit somewhere; the sample as a whole holds those more often. A number with no mark means an inactive call. The source made the active and inactive calls. Rule as the data show it: active = growth inhibition above about 70%; inactive = the rest.
# Legend:
# [1] = NCI Yeast Anticancer Drug Screen. Data for the rad52 strain (AID 147);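 also: 0% = growth of vehicle-treated control cultures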; conditions: S. cerevisiae rad52 mutant growth inhibition, hits give high values
# Summary of the method: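 DNA repair-defective yeast; compound exposure; growth scored against vehicle controls.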
# [2] = NCI Yeast Anticancer Drug Screen. Data for the wt1 strain (AID 149);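 also: 0% = growth of vehicle-treated wt1 cultures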; conditions: S. cerevisiae wt1 strain (SPY 50644) growth inhibition, hits give high values
# Summary of the method: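 Growth inhibition read against vehicle controls after compound exposure of the wt1 yeast strain.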
# [3] = NCI Yeast Anticancer Drug Screen. Data for the mgt1 strain (AID 153); conditions: S. cerevisiae mgt1 mutant growth inhibition, hits give high values
# Summary of the method: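 Growth inhibition relative to vehicle controls was scored for the mgt1 yeast strain after compound exposure.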
# [4] = NCI Yeast Anticancer Drug Screen. Data for the rad50 strain (AID 155);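 also: 0% = growth of vehicle-only cultures of the same strain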; conditions: S. cerevisiae rad50 strain growth inhibition, hits give high values
# Summary of the method: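 Readout: growth inhibition relative to vehicle-treated cultures. Compound exposure was carried out in a genetically defined yeast strain deficient in DNA damage repair.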
# [5] = NCI Yeast Anticancer Drug Screen. Data for the mec2-1 strain (AID 157); conditions: S. cerevisiae mec2-1 strain, hits give high values
# Summary of the method: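 Growth inhibition is read against vehicle-treated controls after compound exposure of the mec2-1 yeast strain, which is defective in DNA damage repair or cell cycle control.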
# [6] = NCI Yeast Anticancer Drug Screen. Data for the rad14 strain (AID 159);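 also: 0% = growth of vehicle-treated control cultures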; conditions: S. cerevisiae rad14 strain growth inhibition, hits give high values
# Summary of the method: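 Growth inhibition vs vehicle controls; genetically altered yeast strain (DNA damage repair defect) treated with test compounds.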
# [7] = NCI Yeast Anticancer Drug Screen. Data for the sgs1 mgt1 strain (AID 161);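 also: 0% = growth of cultures given vehicle only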; conditions: S. cerevisiae sgs1 mgt1 strain, hits give high values
# Summary of the method: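 Growth of a repair-deficient yeast mutant was monitored after compound treatment and expressed as inhibition relative to vehicle-treated cultures.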
# [8] = NCI Yeast Anticancer Drug Screen. Data for the CLN2oe strain (AID 163);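 also: 0% = growth of vehicle-only control cultures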; conditions: S. cerevisiae CLN2oe strain, hits give high values
# Summary of the method: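 Compound-treated yeast; growth vs vehicle ctrl = % inhibition. Genetically altered strain (cell-cycle control).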
# [9] = NCI Yeast Anticancer Drug Screen. Data for the cln2 rad14 strain (AID 165);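 also: 0% = growth equal to vehicle treated cultures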; conditions: S. cerevisiae cln2 rad14 strain, hits give high values
# Summary of the method: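 Growth inhibition, relative to vehicle-treated controls, is the read-out. The test organism is a yeast strain with defined genetic alterations, cln2 rad14.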
# [10] = NCI Yeast Anticancer Drug Screen. Data for the bub3 strain (AID 167); conditions: S. cerevisiae bub3 mutant strain, hits give high values
# Summary of the method: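 Readout: yeast growth inhibition, expressed relative to vehicle-only wells. The test organism is a mutant strain from a panel with lesions in DNA repair or checkpoint genes.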
# [11] = NCI Yeast Anticancer Drug Screen. Data for the wt2 strain (AID 169);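 also: 0% = growth of vehicle-treated yeast cultures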; conditions: S. cerevisiae wt2 strain growth inhibition, hits give high values
# Summary of the method: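 Compound exposure of yeast; growth compared with vehicle controls; inhibition reported.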
# [12] = NCI Yeast Anticancer Drug Screen. Data for the mlh1 strain (AID 171);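 also: 0% = growth of vehicle-treated control cultures of the same strain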; conditions: S. cerevisiae mlh1 strain growth inhibition, hits give high values
# Summary of the method: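 Compounds are applied to a genetically altered yeast strain, and its growth is compared with that of vehicle-treated cultures to give percent inhibition.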
# [13] = NCI Yeast Anticancer Drug Screen. Data for the sgs1 strain (AID 173);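 also: 0% = growth of vehicle-only control cultures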; conditions: S. cerevisiae sgs1 mutant, hits give high values
# Summary of the method: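 Compounds applied to genetically altered yeast; growth compared with vehicle-treated cultures to give % inhibition.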
# [14] = NCI Yeast Anticancer Drug Screen. Data for the mlh1 rad18 strain (AID 175); conditions: S. cerevisiae mlh1 rad18 strain growth inhibition, hits give high values
# Summary of the method: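 Cells of a genetically altered yeast strain, deficient in DNA damage repair, were treated with compound. Their growth was then compared with that of vehicle-treated cultures to give inhibition.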
# [15] = NCI Yeast Anticancer Drug Screen. Data for the rad18 strain (AID 177); conditions: S. cerevisiae rad18 mutant growth inhibition, hits give high values
# Summary of the method: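 Compounds are applied to a repair-deficient yeast strain, and growth is compared with that of vehicle-treated cultures to give percent inhibition.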
# [16] = at 5.0 µM (retest, dose inferred, filed as 0.5)
# [17] = at 50.0 µM (retest, dose inferred, filed as 5.0)
smiles,measurement,setting,value
CN(C)CCNCCCNc1c2ccccc2nc2cccc([N+](=O)[O-])c12,growth inhibition,[1]; at 1.2 µM,23%
same,growth inhibition,[1]; at 3.7 µM,46%
same,growth inhibition,[1]; at 11.0 µM,80% (active)
same,growth inhibition,[1]; at 33.0 µM,89% (active)
same,growth inhibition,[1]; at 100.0 µM,94% (active)
same,growth inhibition,[2]; at 1.2 µM,-14%
same,growth inhibition,[2]; at 3.7 µM,9%
same,growth inhibition,[2]; at 11.0 µM,11%
same,growth inhibition,[2]; at 33.0 µM,20%
same,growth inhibition,[2]; at 100.0 µM,50%
same,growth inhibition,[3]; at 1.2 µM,4%
same,growth inhibition,[3]; at 3.7 µM,18%
same,growth inhibition,[3]; at 11.0 µM,20%
same,growth inhibition,[3]; at 33.0 µM,26%
same,growth inhibition,[3]; at 100.0 µM,58%
same,growth inhibition,[4]; at 1.2 µM,9%
same,growth inhibition,[4]; at 3.7 µM,39%
same,growth inhibition,[4]; [16],17%
same,growth inhibition,[4]; at 11.0 µM,61%
same,growth inhibition,[4]; at 33.0 µM,88% (active)
same,growth inhibition,[4]; [17],93% (active)
same,growth inhibition,[4]; at 50.0 µM,80.8% (active)
same,growth inhibition,[4]; at 100.0 µM,94% (active)
same,growth inhibition,[5]; at 1.2 µM,22%
same,growth inhibition,[5]; at 3.7 µM,18%
same,growth inhibition,[5]; [16],17%
same,growth inhibition,[5]; at 11.0 µM,50%
same,growth inhibition,[5]; at 33.0 µM,91% (active)
same,growth inhibition,[5]; [17],98% (active)
same,growth inhibition,[5]; at 50.0 µM,78.7% (active)
same,growth inhibition,[5]; at 100.0 µM,95% (active)
same,growth inhibition,[6]; at 1.2 µM,-2%
same,growth inhibition,[6]; at 3.7 µM,46%
same,growth inhibition,[6]; at 11.0 µM,92% (active)
same,growth inhibition,[6]; at 33.0 µM,97% (active)
same,growth inhibition,[6]; at 100.0 µM,97% (active)
same,growth inhibition,[7]; [16],73% (active)
same,growth inhibition,[7]; [17],95% (active)
same,growth inhibition,[7]; at 50.0 µM,79.7% (active)
same,growth inhibition,[8]; at 1.2 µM,-2%
same,growth inhibition,[8]; at 3.7 µM,-4%
same,growth inhibition,[8]; at 11.0 µM,2%
same,growth inhibition,[8]; at 33.0 µM,22%
same,growth inhibition,[8]; at 100.0 µM,81% (active)
same,growth inhibition,[9]; [16],80% (active)
same,growth inhibition,[9]; [17],97% (active)
same,growth inhibition,[9]; at 50.0 µM,97.5% (active)
same,growth inhibition,[10]; at 1.2 µM,-5%
same,growth inhibition,[10]; at 3.7 µM,-11%
same,growth inhibition,[10]; [16],-12%
same,growth inhibition,[10]; at 11.0 µM,-11%
same,growth inhibition,[10]; at 33.0 µM,6%
same,growth inhibition,[10]; [17],72% (active)
same,growth inhibition,[10]; at 50.0 µM,-3.8%
same,growth inhibition,[10]; at 100.0 µM,80% (active)
same,growth inhibition,[11]; at 1.2 µM,0%
same,growth inhibition,[11]; at 3.7 µM,1%
same,growth inhibition,[11]; at 11.0 µM,11%
same,growth inhibition,[11]; at 33.0 µM,33%
same,growth inhibition,[11]; at 100.0 µM,91% (active)
same,growth inhibition,[12]; at 1.2 µM,5%
same,growth inhibition,[12]; at 3.7 µM,18%
same,growth inhibition,[12]; at 11.0 µM,25%
same,growth inhibition,[12]; at 33.0 µM,46%
same,growth inhibition,[12]; at 100.0 µM,74% (active)
same,growth inhibition,[13]; at 1.2 µM,31%
same,growth inhibition,[13]; at 3.7 µM,58%
same,growth inhibition,[13]; at 11.0 µM,76% (active)
same,growth inhibition,[13]; at 33.0 µM,84% (active)
same,growth inhibition,[13]; at 100.0 µM,89% (active)
same,growth inhibition,[14]; [16],73% (active)
same,growth inhibition,[14]; [17],97% (active)
same,growth inhibition,[14]; at 50.0 µM,88.7% (active)
same,growth inhibition,[15]; at 1.2 µM,88% (active)
same,growth inhibition,[15]; at 3.7 µM,94% (active)
same,growth inhibition,[15]; at 11.0 µM,96% (active)
same,growth inhibition,[15]; at 33.0 µM,96% (active)
same,growth inhibition,[15]; at 100.0 µM,96% (active)
